Assay [1] in a line: qHTS assay for small molecule agonists of the p53 signaling pathway (AID 651631; calls by dose curve; further: nearly all actives have a fitted effect of over 15% in size; further: potency means the concentration at half of the fitted maximal effect). The essentials:
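Fluorescence intensity from cleaved LiveBLAzer B/G substrate (2 h, room temperature) served as the signal. Beforehand, HCT-116 reporter cells bearing p53 response elements were treated 16 h at 37 °C with DMSO-dissolved compounds.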
A general note: Quantitative high-throughput screening tests each substance at several concentrations.

Assay [2] can be described thus: qHTS assay for small molecules that induce genotoxicity in human embryonic kidney cells expressing luciferase-tagged ATAD5 (AID 651632). Further: nearly all actives have a fitted effect of over 15% in size. The gist of the method:
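Reporter cells (HEK293T) express luciferase-tagged ATAD5, a protein that accumulates after DNA damage. Treat 16 hr at 37C/5% CO2, add Amplite, wait 30 min at RT, and read luminescence.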

Assay [3] can be described thus: qHTS assay for small molecule agonists of the p53 signaling pathway - cell viability (AID 651633; calls by dose curve;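 further: p53RE-bla HCT reporter cells with a stable beta-lactamase p53 reporter; series mostly up to about 83 µM; nearly all actives have a fitted effect of over 30% in size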). The essentials: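 Viability counter-read: CellTiter-Glo luminescence (30 min, room temperature) in the same p53RE-bla plates. These plates had been exposed to compounds for 16 h at 37 C.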
A short description of assay [4]: qHTS assay for small molecules that induce genotoxicity in human embryonic kidney cells expressing luciferase-tagged ATAD5 - cell viability (AID 651634; calls by dose curve; further: nearly all actives have a fitted effect of over 25% in size). The gist of the method: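 Seeding of 2,000 HEK293T ATAD5-luciferase cells per well preceded pin-tool compound transfer. Plates sat 15.5 hr at 37C under 5% CO2, then fluorescence was read after 30 min with CellTiter-Fluor.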

Assay [5] can be described thus: qHTS assay for small molecule disruptors of the mitochondrial membrane potential - cell viability (AID 720634; calls by dose curve;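 further: human HepG2 liver cancer cells; series mostly up to about 83 µM; nearly all actives have a fitted effect of over 20% in size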). The essentials:
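Measuring cytotoxicity alongside mitochondrial potential, the screen quantified ATP by luminescence in HepG2 cells after 1 hr compound incubation and a 30 min room-temperature CellTiter-Glo step.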

Assay [6] in a line: qHTS assay for small molecule disruptors of the mitochondrial membrane potential (AID 720635). Further: potency means the concentration at half of the fitted maximal effect. The essentials: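 Mitochondrial membrane potential tracked with Mito-MPS dye, red aggregates (ex 540/em 590 nm) against green monomers (ex 490/em 535 nm). Compound treatment 1 hr at 37C, dye 30 min in HepG2.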
A short description of assay [7]: qHTS assay to test for compound auto fluorescence at 590 nm (red) in HepG2 cells (AID 720674). The essentials: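 Red autofluorescence (Ex/Em 540/590 nm, Rose Bengal sodium equivalents) was measured in HepG2 cells, 2,000 per well in MEM plus 10% FBS, plated overnight at 37 C. Readings were taken 1 hr after adding 23 nL compound or DMSO, at 37 C and 5% CO2.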
Assay [8] in a line: qHTS assay to test for compound auto fluorescence at 535 nm (green) in HepG2 cells (AID 720675).
Assay [9] can be described thus: qHTS assay to test for compound auto fluorescence at 460 nm (blue) in HEK293 cells (AID 720678). The essentials: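 Blue-channel (Ex/Em 405/460 nm) intensity measured in HEK293 cultures after overnight compound exposure at 37C; signal expressed relative to triamterene. Cells plated 2,000 per well in 10% dialyzed FBS medium and allowed 4-5 hr to attach.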
A short description of assay [10]: qHTS assay to test for compound auto fluorescence at 590 nm (red) in HEK293 cells (AID 720679). The essentials:
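Red-channel autofluorescence (Ex/Em 540/590 nm; Rose Bengal sodium reference) was measured after overnight 37C, 5% CO2 exposure of attached HEK293 cells, 2,000 per well in medium with 10% dialyzed FBS.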

Inconclusive results are not listed. Activity calls are given as the source filed them. Unless noted, the call rests on the fitted dose curve; in most records, active means well fitted curve in the direction sought with a large enough effect in the repeat runs; inconclusive means weak or mixed curves; inactive means no such curve, though single readings can be large; an effect the other way counts as inactive or inconclusive.

With `CN1C(=O)CN2CCc3ccccc3C2c2cc(Cl)ccc21` (stereo not given), in assay [1], the Potency was 29.8 µM (active). Also, the Potency entry in [2], in [3], in assay [4], in [5], in [6] and in assay [7] was “inactive” each time. Besides, the Potency entry in assay [8], in [9] and in assay [10] was “inactive” each time.
On to `O=S(O)CNc1ccc(S(=O)(=O)c2ccc(NCS(=O)O)cc2)cc1`, for which the Potency entry in assay [1], in assay [2], in [3], in assay [4], in assay [5] and in assay [6] was “inactive” in each case. Besides, the Potency entry in [7], in assay [8], in assay [9] and in assay [10] was “inactive” throughout.
For `CC(C)(C)CC(=O)OCC(=O)[C@@]12OC(C)(C)O[C@@H]1C[C@H]1[C@@H]3CCC4=CC(=O)C=C[C@]4(C)[C@@]3(F)[C@@H](O)C[C@@]12C`, the Potency entry in [1], in [2], in assay [3], in assay [4], in assay [5] and in [7] was “inactive” throughout. For the same compound, the Potency result in assay [8], in assay [9] and in assay [10] was “inactive” each time. Also, the Potency in assay [6] is 13.3 µM (active).
As for `CC(=O)O[C@H]1C[C@@H]2CC[C@@H]3[C@H](CC[C@@]4(C)[C@H]3C[C@H](N3CC[N+](C)(C)CC3)[C@@H]4OC(C)=O)[C@@]2(C)C[C@@H]1N1CC[N+](C)(C)CC1`, the Potency entry in assay [1], in [2], in assay [3], in assay [4], in [5] and in assay [6] was “inactive” in each case. The Potency result in [7], in assay [8], in assay [9] and in assay [10] was “inactive” throughout.
In the case of `O=C(O)[C@H](CC(=O)N1C[C@H]2CCCC[C@H]2C1)Cc1ccccc1`, the Potency entry in [1], in assay [2], in [3], in assay [4], in assay [5] and in [6] was “inactive” throughout. Moreover, the Potency entry in assay [7], in assay [8], in [9] and in [10] was “inactive” in each case.
Take `O=C[C@H](O)[C@@H](O)[C@H](O[C@H]1O[C@H](CO)[C@@H](O[C@H]2O[C@H](CO)[C@@H](O)[C@H](O)[C@H]2O)[C@H](O)[C@H]1O)[C@H](O)CO`: the Potency entry in assay [1], in assay [2], in assay [3], in [4], in [5] and in assay [6] was “inactive” each time. For the same compound, the Potency result in assay [7], in [8], in assay [9] and in [10] was “inactive” throughout.
`OCC(O)COc1ccc(Cl)cc1` (stereo not given): the Potency result in assay [1], in assay [2], in assay [3], in [4], in [5] and in assay [6] was “inactive” each time. Further, the Potency result in [7], in assay [8], in assay [9] and in assay [10] was “inactive” throughout.
Take `CCOC(=O)CN[C@@H](C(=O)N1CC[C@H]1C(=O)NCc1ccc(/C(N)=N/O)cc1)C1CCCCC1`: the Potency entry in [1], in [2], in assay [3], in assay [4], in assay [5] and in [6] was “inactive” each time. Besides, the Potency entry in [7], in [8], in [9] and in assay [10] was “inactive” throughout.
In the case of `CS(=O)(=O)OCCCNCCCOS(C)(=O)=O`, the Potency result in assay [1], in [2], in assay [3], in assay [4], in [5] and in assay [6] was “inactive” each time. Further, the Potency result in [7], in assay [8], in assay [9] and in assay [10] was “inactive” throughout.
In the case of `C=C[C@]1(C)C[C@@H](OC(=O)CO)[C@]2(C)[C@H](C)CC[C@]3(CCC(=O)[C@H]32)[C@@H](C)[C@@H]1O`, the Potency result in [1], in assay [2], in assay [3], in [4], in [5] and in assay [6] was “inactive” each time. Further, the Potency result in assay [7], in assay [8], in assay [9] and in [10] was “inactive” throughout.
For the compound `C[C@@H]1C/C=C/C=C/C=C/C=C/[C@H](O[C@@H]2O[C@H](C)[C@@H](O)[C@H](N)[C@@H]2O)C[C@@H]2O[C@](O)(C[C@@H](O)C[C@H]3O[C@@H]3/C=C/C(=O)O1)C[C@H](O)[C@H]2C(=O)O`, the Potency entry in assay [1], in [2], in assay [3], in assay [4], in assay [5] and in assay [6] was “inactive” in each case. Besides, the Potency entry in assay [7], in assay [8], in assay [9] and in assay [10] was “inactive” throughout.
Regarding `COC1=C(C(=O)O)N2C(=O)[C@@H](NC(=O)[C@H](N)C3=CCC=CC3)[C@H]2SC1`, the Potency result in assay [1], in assay [2], in assay [3], in [4], in assay [5] and in assay [6] was “inactive” each time. The Potency entry in assay [7], in assay [8], in [9] and in assay [10] was “inactive” throughout.
Regarding `N[C@@H](C(=O)N[C@@H]1C(=O)N2C(C(=O)O)=C(Cl)CC[C@H]12)c1ccccc1`, the Potency entry in assay [1], in assay [2], in assay [3], in assay [4], in assay [5] and in assay [6] was “inactive” in each case. For the same compound, the Potency result in assay [7], in assay [8], in assay [9] and in assay [10] was “inactive” throughout.
On to `COc1cc(S(C)=O)ccc1-c1nc2ncccc2[nH]1` (stereo not given), for which the Potency result in assay [1], in [2], in [3], in [4], in assay [5] and in [6] was “inactive” each time. Moreover, the Potency result in [7], in [8], in assay [9] and in assay [10] was “inactive” in each case.
On to `CCC(c1ccccc1)c1noc(CCN(CC)CC)n1` (stereo not given), for which the Potency entry in assay [1], in [2], in assay [3], in assay [4], in assay [5] and in [6] was “inactive” each time. In addition, the Potency result in [7], in [8], in assay [9] and in assay [10] was “inactive” each time.
On to `C[C@H]1C[C@H]2[C@@H]3CCC4=CC(=O)C=C[C@]4(C)[C@@]3(F)[C@@H](O)C[C@]2(C)[C@@]1(O)C(=O)CCl`, for which the Potency result in assay [1], in assay [2], in assay [3], in [4], in [5] and in assay [7] was “inactive” in each case. Also, the Potency result in assay [8], in [9] and in assay [10] was “inactive” throughout. Also, in assay [6], the Potency is 11.9 µM (active).
Consider `CC(C)(CO)[C@@H](O)C(=O)NCCC(=O)NCCSSCCNC(=O)CCNC(=O)[C@H](O)C(C)(C)CO`, for which the Potency result in assay [1], in assay [2], in [3], in assay [4], in [5] and in assay [6] was “inactive” in each case. Also, the Potency entry in assay [7], in assay [8], in assay [9] and in assay [10] was “inactive” each time.
Turning to `O=C(OCCO)c1ccccc1O`, the Potency result in assay [1], in assay [2], in [3], in assay [4], in assay [5] and in [6] was “inactive” in each case. Further, the Potency entry in assay [7], in assay [8], in [9] and in assay [10] was “inactive” throughout.
